Bioassay records deposited in PubChem BioAssay by several laboratories.
This is a sample that favours compounds with a hit; in the whole collection about 2.4% have one here.
PGE2 EP2 inh: blocks the human prostaglandin E2 receptor EP2. P43116. C6 glioma cells expressing human EP2, cAMP TR-FRET; cells stimulated with saturating PGE2. inhibition, % at 25 µM. 0.52% of 260,000 active;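 active = percent inhibition above 40 after rounding to a whole number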;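 also: rat C6 glioma host cells with rolipram phosphodiesterase inhibitor present; the protocol text gives 20 µM as final concentration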
S1P4 agonist: agonists of human S1P4 receptor. S1P4-expressing cell line, agonist reporter assay. 0.35% of 220,000 active. AID 1509. activation, % at 4.98 µM; in the data active = activation above about 11%;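 also: 0% = DMSO vehicle and 100% = reference agonist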
Target sequence (O95977 whole entry, looked up): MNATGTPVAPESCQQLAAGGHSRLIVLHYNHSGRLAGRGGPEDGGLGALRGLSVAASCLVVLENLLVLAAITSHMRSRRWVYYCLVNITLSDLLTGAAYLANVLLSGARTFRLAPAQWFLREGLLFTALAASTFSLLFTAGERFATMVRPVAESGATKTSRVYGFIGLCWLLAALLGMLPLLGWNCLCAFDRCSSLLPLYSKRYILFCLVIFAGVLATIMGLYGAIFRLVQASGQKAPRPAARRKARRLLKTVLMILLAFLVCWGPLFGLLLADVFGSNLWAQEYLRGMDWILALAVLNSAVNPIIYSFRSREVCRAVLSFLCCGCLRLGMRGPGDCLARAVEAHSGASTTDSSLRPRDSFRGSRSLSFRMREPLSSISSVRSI
EP2 modulator: EP2 receptor (human) modulation | P43116 | AID 940 | EP2-expressing cells, cAMP HTRF FRET, PGE2 co-stimulation | induction, % at 25 µM | 0.83% of 260,000 active;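 active = compounds whose cAMP rise, as percent of the full-agonist control response, exceeds 60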;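 also: rat C6 glioma line stably carrying human EP2 under a CMV promoter; the protocol text gives 20 µM as final concentration; 100% = response of wells given 1 µM PGE2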
Insulin prom inh: TRM-6 insulin promoter activity inhibition; TRM-6 cells (human fetal islet line), insulin promoter-eGFP reporter, imaging; reporter expression induced with tamoxifen; inhibition, % at 2 µM; 0.9% of 130,000 active;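 active = inhibition above the mean plus 3 SD, with well images judged a real hit on visual review, cut at about 60% in these data, passing the limit was not always enough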
S1P4 antag: blocks the human S1P4 receptor | O95977 | S1P4-expressing cells, antagonist mode, reporter read-out | inhibition, % at 4.98 µM | 0.26% of 220,000 active | AID 1510; in the data active = inhibition above about 29%;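 also: 0% = wells stimulated with agonist and 100% = vehicle wells without agonist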
S1P3 antagonist: S1P3 (human) receptor antagonism | CHO S1P3 NFAT-BLA reporter, FRET fluorescence, antagonist mode | inhibition, % at 4.98 µM | 0.27% of 170,000 active;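 active = inhibition above the plate cutoff, the mean inhibition of test wells on that plate plus 3 SD, cut at about 28% in these data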;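 also: cells challenged with S1P at its EC80 of 0.8 µM; blue over green emission ratio from cleaved BLA substrate after 4 h stimulation; 0% = S1P-stimulated wells and 100% = unstimulated DMSO-only wells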
* marks the source's active call; other numbers are inactive results; nt = no result shown; + = active, no number.

SMILES	PGE2 EP2 inh	S1P4 agonist	EP2 modulator	Insulin prom inh	S1P4 antag	S1P3 antagonist
COc1ccc(Cl)cc1NC(=O)CSc1nnc(-c2ccc(C)cc2)n1C	16	nt	-24	nt	nt	nt
Cc1ccc2[nH]c(=O)c(CN(Cc3nnnn3C3CCCCC3)C3CCCCC3)cc2c1	5	nt	69*	nt	nt	nt
CCc1nnc(NS(=O)(=O)c2ccc(NC(=S)NC(=O)c3ccc(Br)cc3)cc2)s1	59*	1	-79	8	-13	-2
COc1ccc2c(c1)c(CCN1C(=O)c3ccccc3C1=O)cn2C(=O)c1ccco1	11	2	-5	-30	0	55*
CCN1/C(=C/c2ccc3cc(OC)ccc3[n+]2CC)Sc2cc(C)ccc21	64*	nt	-94	nt	nt	nt
Cc1ccc2nc3cc([N+](=O)[O-])cc([N+](=O)[O-])c3cc2c1	7	0	-68	-488	29*	-5
CC1CCN(CC(=O)Nc2ccccc2C(=O)c2ccccc2)CC1	0	-1	63*	nt	-6	17
O=C(NC1CCCC1)C(c1ccccc1Cl)N(Cc1ccco1)C(=O)Cc1cccs1 (stereo unspecified)	15	nt	64*	nt	nt	nt
Cc1ccc(S(=O)(=O)c2c(C)cc(C)nc2Oc2cccc(C(F)(F)F)c2)cc1	13	3	64*	nt	2	nt
c1csc(C2=NN3C(C2)c2ccccc2OC3c2ccncc2)c1 (stereo unspecified)	8	nt	51	nt	nt	nt
Cc1ccc(C)c(Cn2nnc3c(=O)[nH]c(C4CCN(C(=O)C5CCC5)CC4)nc32)c1	10	nt	9	nt	nt	nt
O=C(CN1CCCC1)Nc1ccc2c(c1)CCC2	4	-2	14	nt	-9	-6
O=C(/C(=C/O)N=Nc1cccc(C(F)(F)F)c1)c1ccccc1	5	1	62*	33	-13	-7
c1ccc(CSCc2nc3ccccc3[nH]2)cc1	4	0	-22	76*	-19	6
Cc1cc(=O)[nH]c2ccc(N)cc12	7	nt	-49	nt	nt	nt
COCc1cc(C)n(CC(=O)Nc2ccc(Cl)cc2)c(=O)c1C#N	7	nt	-25	nt	nt	nt
O=C(CCl)Nc1nc(-c2ccco2)c(-c2ccco2)s1	10	-2	3	35	-9	7
O=C(OCC(=O)N1CCCC1)c1cncc(Br)c1	nt	-1	13	100*	-18	-1
CCCCOC(=O)CN1C(=O)c2ccc(C(=O)OCCCC)cc2C1=O	9	-2	63*	-71	-17	-30
COc1ccc2nc(Nc3nc(C)c(C(C)=O)s3)sc2c1	12	1	-21	-34	-13	16
Cc1ccc(Nc2c(-c3ccc(N4CCOCC4)cc3)nc3ncccn23)c(C)c1	9	-1	-74	76*	14	-11
COc1c(C)cc(Br)cc1C(=O)Nc1ccc(Cc2ccncc2)cc1	11	5	64*	nt	-1	-3
O=C(Nc1ccc2nc(-c3ccco3)[nH]c2c1)c1ccco1	4	-2	-26	82*	-7	nt
O=S(=O)(c1cccs1)N1CCN(CC(O)COC2CCCc3ccccc32)CC1 (stereo unspecified)	nt	-2	-7	nt	3	100*
COc1cccc(C2/C(=C(\O)c3ccc4c(c3)OCCO4)C(=O)C(=O)N2CCCN(C)C)c1OC (stereo unspecified)	nt	38*	nt	0	-7	nt
SMILES	PGE2 EP2 inh	S1P4 agonist	EP2 modulator	Insulin prom inh	S1P4 antag	S1P3 antagonist
CCCNc1nc(N)nc(-c2cc(Cl)ccc2OC)n1	11	-1	3	0	0	nt
Cc1cc(C)c2[nH]c(=O)c(CN(CCCO)C(=O)NCc3ccccc3)cc2c1	9	nt	-21	nt	nt	nt
Oc1ccc(-c2n[nH]c(=S)n2Cc2ccccc2)cc1	10	1	27	26	-15	-42
CCOc1cc(C2CC(=O)Nc3cc(C)c(C)cc32)ccc1O (stereo unspecified)	6	1	64*	0	-1	-14
Cc1ccc(NC(=O)c2cccs2)cc1NC(=O)c1cc2c(C)nn(-c3ccccc3)c2s1	13	nt	70*	nt	nt	nt
O=C(Nc1c(C(=O)C2CC2)oc2ccccc12)c1ccc(Cl)cc1	5	9	64*	-18	-13	-3
CCOc1ccc2[nH]c(=O)c(CN(Cc3ccc(F)cc3)Cc3nnnn3C3CCCC3)cc2c1	7	nt	61*	nt	nt	nt
CC(=O)N1[C@@H]2CC3C4CC=C5C[C@@H](O)CC[C@]5(C)C4CC[C@]3(C)[C@@]21C(C)=O (stereo partly specified)	9	1	13	-24	-11	3
Cn1c(COc2ccccc2)nnc1SCC(=O)N(C1CCCCC1)C1CCCCC1	3	nt	74*	nt	nt	nt
C=CCn1c(-c2ccccc2)ccc(C#N)c1=O	4	1	64*	nt	-9	nt
O=S(=O)(c1cccs1)N1CN(Cc2ccccc2)c2nc3ccccc3nc21	14	0	30	19	-13	nt
CCN(CC)C(=O)c1ccc2nc(-c3ccccc3)c(-c3ccccc3)nc2c1	10	0	44	67*	-9	-7
COc1ccc(Cl)cc1NC(=O)c1c(-c2ccccc2)noc1C	7	-2	16	-473	3	17
Cc1ccc(-c2c(C)nn3c(N4CCC(O)CC4)c4c(nc23)CCC4)cc1	nt	nt	0	nt	nt	nt
O=C(O)C[C@H](NC(=O)CP(=O)(O)O)C(=O)O.[NH-][C@@H]1CCCC[C@H]1[NH-].[Pt]	40*	nt	9	nt	nt	nt
CN(C)c1ccc(C(=O)N2CCCC2c2nc3ccccc3[nH]2)cc1 (stereo unspecified)	nt	nt	-8	nt	nt	nt
O=C(Nc1ccc2nn(-c3ccc(F)cc3)nc2c1)c1cccnc1	10	0	-30	nt	-18	-8
CN(C)c1ccc2nc3ccc(=[N+](C)C)cc-3sc2c1	+	0	-223	-106	-10	-12
CCOC(=O)c1cnc2c(C(=O)OC)cccc2c1NCc1ccco1	11	2	-29	50	-12	nt
Cn1c(CN2CCCC2)nc2cc(NC(=O)COc3ccccc3)ccc21	6	2	3	30	-27	nt
CN(C)CCCN1c2ccc3ccccc3c2Sc2cccc(Cl)c21	49*	nt	-20	nt	nt	nt
C=CCN1CCN(C(c2ccc(Cl)cc2)c2nnnn2CCOC)CC1 (stereo unspecified)	24	nt	6	nt	nt	nt
COc1ccc(-c2cc(C(F)(F)F)nc(SCC(=O)Nc3ccc(N(C)C)cc3)n2)cc1OC	13	nt	33	nt	nt	nt
C=CCn1c(=S)[nH]c2ccccc2c1=O	14	1	5	-236	10	nt
Clc1nssc1=Nc1ccccc1	7	0	-93	-71	-4	-9
CC1(c2ccc([N+](=O)[O-])cc2)CC(C)(C)N(C(=O)c2ccccc2)c2ccccc21 (stereo unspecified)	1	1	-3	-9	-22	-10
COc1ccc(C(=O)Nc2ccc(S(=O)(=O)Nc3ncccn3)cc2)c(OC)c1	14	nt	-14	nt	nt	nt
